# Source: PubChem BioAssay
# This is a sample that favours compounds with a hit; in the whole collection about 6.2% have one here.
# H9c2 protect: modulators protecting cardiomyocytes from myocardial damage. protection from H2O2 cell death, % at 20 µM. actives 0.63% (n = 360,000). H9c2 cardiomyocytes, H2O2 injury protection, ATPLite, 2 h. AID 588492;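 active = compounds giving at least 50% protection of heart cells from peroxide-induced death in the single-dose screen, raw or plate-pattern-corrected value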
# AHR activator: activators of human aryl hydrocarbon receptor; P35869; AHR-responsive luciferase reporter cells, luminescence; activation, % at 5 µM; actives 2.5% (n = 320,000); in the data active = activation above about 47%
# Target sequence (P35869 whole entry, looked up): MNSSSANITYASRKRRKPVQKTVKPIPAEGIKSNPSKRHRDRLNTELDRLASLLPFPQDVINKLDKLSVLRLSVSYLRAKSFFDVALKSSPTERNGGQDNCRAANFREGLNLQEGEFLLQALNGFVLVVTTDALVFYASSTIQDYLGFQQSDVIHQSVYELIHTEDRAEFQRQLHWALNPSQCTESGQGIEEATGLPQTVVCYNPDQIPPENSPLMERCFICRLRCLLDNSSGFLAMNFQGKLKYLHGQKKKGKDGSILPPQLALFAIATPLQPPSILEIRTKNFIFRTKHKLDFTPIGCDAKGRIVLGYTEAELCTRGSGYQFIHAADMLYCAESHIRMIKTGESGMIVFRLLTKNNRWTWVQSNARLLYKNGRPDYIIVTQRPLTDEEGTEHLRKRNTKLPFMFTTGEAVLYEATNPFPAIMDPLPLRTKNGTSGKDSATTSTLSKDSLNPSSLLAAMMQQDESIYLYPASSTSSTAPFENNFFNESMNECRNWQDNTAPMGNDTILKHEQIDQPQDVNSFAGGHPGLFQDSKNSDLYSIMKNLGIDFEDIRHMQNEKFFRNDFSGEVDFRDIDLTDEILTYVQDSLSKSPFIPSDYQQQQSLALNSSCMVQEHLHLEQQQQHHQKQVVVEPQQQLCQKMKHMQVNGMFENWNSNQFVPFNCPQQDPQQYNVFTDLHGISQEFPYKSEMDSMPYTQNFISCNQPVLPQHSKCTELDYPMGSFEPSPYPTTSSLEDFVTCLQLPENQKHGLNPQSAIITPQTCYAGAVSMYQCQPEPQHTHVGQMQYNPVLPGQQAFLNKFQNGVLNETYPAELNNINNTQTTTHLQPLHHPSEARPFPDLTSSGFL
# NR3A LBD binder: NR3A (human) ligand-binding domain modulation; NR3A LBD differential scanning fluorimetry, Tm shift; 0% = protein alone, 100% = glycine-bound protein; Tm shift relative to glycine control, % at 25 µM; actives 2.5% (n = 340,000);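 active = melting temperature shift of at least 10% of the positive control shift, at one fixed dose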
# Mot1-301 SUMO: SUMOylation pathway inhibition by Mot1-301 growth rescue. S. cerevisiae Mot1-301 growth rescue, ATP luminescence, 38.5C; percent above DMSO median, 100 means doubled. growth rescue, % at 18.8 µM. actives 1% (n = 320,000);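 active = every valid replicate shows activation above 250% relative to neutral control wells; inactive = the rest, any valid replicate at or below 250%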
# AI-2 QS mod: modulators of Vibrio harveyi AI-2 quorum sensing system; Vibrio harveyi JMH597 AI-2 luminescence/OD600 ratio, 9 h; hits give low values; strain lacks LuxN and CqsS sensors; 0 = neutral-control median; activity change, % at 7.5 µM; actives 0.4% (n = 300,000); AID 2094; in the data active = activity change below about -75%, passing the limit was not always enough;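 note: luminescence divided by OD600 gain over 9 h not by final OD600 alone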
# NTR1 ag: agonists of human neurotensin receptor NTR1; P30989; NTR1-U2OS beta-arrestin-GFP spot imaging, agonist mode; activation, % at 20 µM; actives 0.17% (n = 330,000);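 active = activation at or above 40% of the spot to cytoplasm intensity ratio, with at least 20 cells analyzed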
# A number is an active result; 0 = inactive; - = no result given; ! = not active in a repeat.
SMILES,H9c2 protect,AHR activator,NR3A LBD binder,Mot1-301 SUMO,AI-2 QS mod,NTR1 ag
COc1cc(NC(=O)c2ccc(OC)c([N+](=O)[O-])c2)ccc1NC(=O)c1ccco1,0,50,17,0,0,0
CCN(CC)S(=O)(=O)c1cc(NC(=O)Cc2ccc(S(=O)(=O)N3CCOCC3)s2)ccc1Cl,0,-,0,-,-,-
CCOC(=O)N1CCc2c(sc(NC(=O)CN3CCN(C)CC3)c2C(=O)Nc2ccccc2)C1,0,0,0,0,0,0
Cc1ccc2[nH]cc(CCNC(=O)c3ccc4c(c3)OCO4)c2c1,0,0,0,0,-80,0
O=C(Nc1cccc(Br)c1)c1ccc(CSc2ccccc2)cc1,0,0,30.1,0,0,0
Cc1nc(NC(=O)c2csc3ccccc23)sc1C,0,0,28.1,0,0,0
O=C(CNS(=O)(=O)c1ccc([N+](=O)[O-])cc1)N/N=C/c1ccc(O)cc1O,55,0,0,0,0,0
CC1=C(C(=O)Nc2ccc(C)cc2C)C(c2ccc(Cl)cc2)n2nc(C(=O)OC(C)C)nc2N1 (stereo not drawn),0,0,0,655,0,0
CCOc1ccc(NC(=O)CCC(=O)N/N=C2\CCCc3ccccc32)cc1,0,-,0,0,0,0
c1ccc2c(c1)CNc1ccccc1-2,0,-,0,-,-,-
COc1cc2c(cc1NC(=O)CSc1ccccc1)oc1ccccc12,0,0,35,0,0,0
O=C(O)Cc1sc(Nc2cccc3ccccc23)nc1-c1ccc(Cl)cc1,0,56,0,0,0,0
Cc1cc(C)c(NC(=S)NC(NC(=O)c2ccccc2)C(Cl)(Cl)Cl)c(C)c1 (stereo not drawn),0,0,0,0,0,0
COc1cccc(-c2nnc(-c3ccc(C(F)(F)F)cc3)o2)c1,0,0,0,-,0,0
COc1cc(NC(=O)c2cccs2)c(OC)cc1NC(=O)Nc1ccc(F)cc1,0,-,25,0,0,0
Cc1ccccc1OCC(=O)N1CCCc2ccccc21,0,0,0,0,0,0
C/C(=N\NC(=O)c1ccn(C)n1)c1ccc(NC(=O)c2cccc(F)c2)cc1,0,0,16,0,0,0
CCCCNC(=O)c1ccc(CNc2c(N3CCC(C(=O)OCC)CC3)c(=O)c2=O)cc1,0,0,11.2!,0,0,0
CCCn1nnc(NC(=O)c2sc3ccccc3c2Cl)n1,0,0,0,0,0,0
COc1cc2c(cc1NC(=O)COC(=O)c1ccccc1)oc1ccccc12,-,0,-,0,0,0
COc1cc(/C=C2\C(=O)ON=C2c2ccccc2)cc(Cl)c1O,0,0,0,-,0,0
CCC1=[N+](CC(=O)c2ccc(C)cc2)CCn2c(C)ccc21,0,71,0,0,0,0
CCCN1CCN(C(=O)c2oc3ccccc3c2NC(=O)COc2ccc(OC)cc2)CC1,0,0,0,0,0,0
COc1cccc2[nH]c3c(N4CCC(C)CC4)ncnc3c12,0,60,0,0,0,0
COCCNC(=O)C1(C)CCCN(C(=O)c2cccc(Cl)c2)C1 (stereo not drawn),0,-,-,-,-,-
SMILES,H9c2 protect,AHR activator,NR3A LBD binder,Mot1-301 SUMO,AI-2 QS mod,NTR1 ag
CCc1ccc(OCC(=O)N/N=C2\CC(=O)c3ccccc32)cc1,0,62,-,0,0,0
CSc1ccccc1NC(=O)NCCCl,0,0,242.5,0,0,0
Cc1cccc(NC(=O)CSc2nnc(CNC(=O)c3ccco3)n2C)c1C,0,0,0,0,0,0
Cc1cc(=O)[nH]c(/N=C(\N)Nc2ccc(SC(F)F)cc2)n1,0,68,0,0,0,0
O=C(Cn1[nH]c(=O)c2ccccc2c1=O)NCCN1C(=O)S/C(=C\c2ccccc2)C1=O,0,0,0,0,-,0
O=[N+]([O-])c1ccc(N/N=C/c2ccccc2O)cc1,0,0,38,0,0,0
Cc1ccc(C(=O)CCC(=O)Nc2ccc(Cl)c(S(=O)(=O)Nc3cccc(Cl)c3)c2)cc1,0,0,24,0,0,0
CC(C)CC(=O)Nc1ccc2c3c(cccc13)CC2,0,0,0,389,0,0
COc1cc(/C=C/C(=O)c2ccc(C)c([N+](=O)[O-])c2)cc(OC)c1O,0,0,0,0,0,0
C(=N\Nc1nc(Nc2ccccc2)nc(Nc2ccccc2)n1)/c1cccnc1,0,141.6,26.7,0,0,0
Cc1ccc(C2NC(c3ccc(C)cc3)C(C)C(=O)C2C)cc1 (stereo not drawn),0,0,0,0,0,0
O=C(NCCc1c[nH]c2ccccc12)c1cc(Cl)c2c(c1)OCO2,0,48,30,0,0,0
CN1CCN(c2ccc(S(=O)(=O)N3CCOCC3)cc2)CC1,0,0,0,0,0,0
Cc1ccc(NC(=O)COC(=O)c2cc(Cl)ccc2[N+](=O)[O-])cc1,0,0,0,0,-92,0
O=C(NC(=S)Nc1nc(-c2cccc([N+](=O)[O-])c2)cs1)c1cc(Cl)ccc1Cl,0,0,11.4,0,0,0
Cc1noc(C)c1C(=O)OCC(=O)NCc1ccccc1,0,-,0,-,-,0
Cc1nc2sccn2c1-c1nc(-c2cc3ccccc3o2)cs1,0,54,0,0,0,0
Cc1sc2nc[nH]c(=S)c2c1-c1ccccc1,66,0,0,0,0,0
CCOC(=O)c1[nH]c2ccccc2c1NC(=S)Nc1cccc(C)c1C,0,56,0,0,0,0
CCN1C(=O)[C@H]2[C@H]3CN=C(SC)N3[C@@](C)(C(=O)OC)[C@H]2C1=O,0,-,0,-,-,-
c1ccc(Nc2nc3ccccc3n3nnnc23)cc1,0,0,0,0,0,0
Cc1c(Cl)cnc(NC(=O)COC(=O)c2ccc([N+](=O)[O-])s2)c1Cl,68,0,0,0,0,0
O=c1c(O)c(-c2ccccc2)oc2ccccc12,0,-,0,-,-,-
CC1(C)C(=O)Nc2ccccc2N1C(=O)COC(=O)CSc1ccc(F)cc1,0,0,0,0,-,0
COc1ccc(-c2cn3cc(C)ccc3n2)cc1OC,0,0,0,0,0,0
CN(C)/N=C/c1ccc([N+](=O)[O-])cc1[N+](=O)[O-],0,59,0,0,0,0
O=C1OCCC1(c1ccccc1)c1ccccc1,0,-,0,-,-,0
O=C(NCCSc1c[nH]c2ccccc12)c1ccc2c(c1)OCO2,0,50,0,0,0,0
COc1ccccc1-c1sc2ccccc2c1-c1ccc(OCCN2CCOCC2)cc1,0,-,0,-,-,0
